Read-out in test [1]: Human Leukocyte Antigen - DR isotype (HLADR), HLA-DRA (gene 3122)
The test is described as follows: BSK_CASM3C_HLADR: BioMAP Diversity Plus: CASM3C Assay for Human Leukocyte Antigen - DR isotype (HLADR) Biomarker Activity (AID 2283043).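 Note: cell-surface HLA-DR protein level quantified by ELISA.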 Particulars: primary human coronary artery smooth muscle cells; actives raise or lower the signal.

Read-out in test [2]: Macrophage colony-stimulating factor (MCSF), CSF1 (gene 1435)
The test is described as follows: BSK_CASM3C_MCSF: BioMAP Diversity Plus: CASM3C Assay for Macrophage colony-stimulating factor (MCSF) Biomarker Activity (AID 2283044).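 Note: M-CSF protein amount quantified by ELISA after 24 h exposure.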 The following applies: primary human coronary artery smooth muscle cells; actives raise or lower the signal.

Read-out in test [3]: Low-density lipoprotein receptor (LDLR), LDLR (gene 3949)
Description: BSK_CASM3C_LDLR: BioMAP Diversity Plus: CASM3C Assay for Low-density lipoprotein receptor (LDLR) Biomarker Activity (AID 2283045).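 Note: LDLR protein level on the cell surface quantified by ELISA.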 The following applies: primary human coronary artery smooth muscle cells; actives raise or lower the signal.

Read-out in test [4]: Monocyte Chemoattractant Protein-1 (MCP1), CCL2 (gene 6347)
Description: BSK_CASM3C_MCP1: BioMAP Diversity Plus: CASM3C Assay for Monocyte Chemoattractant Protein-1 (MCP1) Biomarker Activity (AID 2283046).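 Note: MCP-1 level quantified by ELISA 24 h after dosing.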 The following applies: primary human coronary artery smooth muscle cells; actives raise or lower the signal.

Test [5] can be described thus: BSK_CASM3C_Proliferation: Cell Proliferation Assessment in the BioMAP Diversity Plus: CASM3C Assay (AID 2283047).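 Note: sulforhodamine B total protein stain as relative cell number at 560 nm; sub-confluent cells exposed 48 h before staining; fitted both ways against DMSO so gain or loss of cell number.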 The following applies: primary human coronary artery smooth muscle cells.
Read-out in test [6]: Monokine induced gamma interferon (MIG), CXCL9 (gene 4283)
The test is described as follows: BSK_CASM3C_MIG: BioMAP Diversity Plus: CASM3C Assay for Monokine induced gamma interferon (MIG) Biomarker Activity (AID 2283048).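 Note: MIG protein level measured by ELISA.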 Particulars: primary human coronary artery smooth muscle cells; actives raise or lower the signal.

Read-out in test [7]: serum amyloid A (SAA), SAA1 (gene 6288)
Description: BSK_CASM3C_SAA: BioMAP Diversity Plus: CASM3C Assay for serum amyloid A (SAA) Biomarker Activity (AID 2283049).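 Note: SAA protein level quantified by ELISA.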 The following applies: primary human coronary artery smooth muscle cells; actives raise or lower the signal.

Test [8] can be described thus: BSK_CASM3C_SRB: Viability Assessment in the BioMAP Diversity Plus: CASM3C Assay (AID 2283050).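 Note: total protein by SRB staining as cytotoxicity measure in parallel cultures; cells exposed to compound for 24 h.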 Particulars: primary human coronary artery smooth muscle cells.
Read-out in test [9]: Thrombomodulin, THBD (gene 7056)
The test is described as follows: BSK_CASM3C_Thrombomodulin: BioMAP Diversity Plus: CASM3C Assay for Thrombomodulin Biomarker Activity (AID 2283051).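 Note: thrombomodulin protein level measured by ELISA 24 h after dosing.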 The following applies: primary human coronary artery smooth muscle cells; actives raise or lower the signal.

Read-out in test [10]: Tissue Factor, F3 (gene 2152)
Description: BSK_CASM3C_TissueFactor: BioMAP Diversity Plus: CASM3C Assay for Tissue Factor Biomarker Activity (AID 2283052).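 Note: cell surface tissue factor protein level read by ELISA.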 The following applies: primary human coronary artery smooth muscle cells; actives raise or lower the signal.

Several values for one entry are separate records, joined by “and”; a condition that tells them apart may be missing. Identical values can stand only once. Some structures have more than one record in an assay (separate samples or runs), and their calls can disagree. Activity calls are given as the source filed them. Rule for the calls: active = hit-call score of the fitted dose curve at least 0.9, where 1 is the maximum; inactive = score below 0.9.

The term AC50 denotes the concentration at which the activity in the assay is half-maximal.

As for `N#CCCC(Br)(C#N)CBr` (stereo unspecified), the AC50 in test [1] is 8.75 µM (active); in test [2], 20 µM (active); in test [3], 12.2 µM (active); in test [4] it was 20 µM (active); in [5] it was 3.93 µM (active); in test [6], 33.8 µM (active). For the same compound, the AC50 was 11.8 µM (active) in test [7], 20 µM (active) in [8], 20 µM (active) in test [9] and 12.7 µM (active) in test [10].
As for `O=S(=O)(c1ccc(Cl)cc1)c1cc(Cl)c(Cl)cc1Cl`, the outcome in test [1], in test [2], in test [3], in test [4], in test [5] and in [6] was inactive. In addition, the result in test [7], in test [8] and in [10] was inactive. In test [9], the AC50 was 8.36 µM (active).
For the compound `CC(C)(COCC1CO1)COCC1CO1` (stereo unspecified), the result in test [1], in [2], in test [3], in [4], in test [5] and in test [6] was inactive. The outcome in test [7], in test [8], in test [9] and in test [10] was inactive.
Take `Cc1ccccc1OP(=O)(Oc1ccccc1C)Oc1ccccc1C`: the AC50 was 32.9 µM (active) in test [1]; 29.4 µM (active) in test [2]; 24.3 µM (active) in test [4]; 24.3 µM (active) in test [5]; 30.1 µM (active) in test [8]. For the same compound, the result in test [3], in test [6], in test [7], in [9] and in [10] was inactive.
Regarding `Clc1cccc(Cl)c1Cl`, the outcome in [1], in [2], in test [3], in test [4], in [5] and in test [6] was inactive. The result in test [7], in test [8], in test [9] and in test [10] was inactive.
For `Oc1cccc(-c2ccccc2)c1`, the result in [1], in [2], in test [3], in [6], in test [7] and in test [9] was inactive. Besides, the AC50 was 20 µM (active) in test [4], 34.4 µM (active) in [5], 28.7 µM (active) in [8] and 20 µM (active) in test [10].
On to `CC(C)O.CC(C)O.OCCN(CCO)CCO.OCCN(CCO)CCO.[Ti]`, for which the outcome in test [1], in test [2], in [3], in test [4], in test [5] and in test [6] was inactive. For the same compound, the result in [7], in [8], in [9] and in [10] was inactive.
As to `Cc1c([N+](=O)[O-])c(C)c([N+](=O)[O-])c(C(C)(C)C)c1[N+](=O)[O-]`, the result in test [1], in [2], in test [3], in test [4], in test [5] and in [6] was inactive. Further, the outcome in test [7], in test [8], in test [9] and in test [10] was inactive.
Consider `CCOC(=O)CCN(SN(C)C(=O)Oc1cccc2c1OC(C)(C)C2)C(C)C`, for which the AC50 is 12.2 µM (active) in test [1], 20 µM (active) in [2], 20 µM (active) in [5] and 8.62 µM (active) in test [10]. For the same compound, the result in [3], in test [4], in [6], in [7], in test [8] and in test [9] was inactive.
With `CCOP(=S)(OCC)OP(=S)(OCC)OCC`, the outcome in test [1], in test [2], in [3], in test [4], in [6] and in test [7] was inactive. For the same compound, the result in [8], in [9] and in test [10] was inactive. The AC50 in [5] is 29 µM (active).
Turning to `OC(Cc1ccccc1Cl)(Cn1[nH]cnc1=S)C1(Cl)CC1` (stereo unspecified), the AC50 in [1] was 26.7 µM (active); in test [3], 3.97 µM (active); in test [7], 5.29 µM (active); in test [8], 31.4 µM (active); in test [10], 15.3 µM (active). The outcome in test [2], in [4], in test [5], in [6] and in test [9] was inactive.
As for `CC1(C)[C@H](C(=O)O[C@H](C#N)c2cccc(Oc3ccccc3)c2)[C@@H]1/C=C(\Cl)C(F)(F)F`, the outcome in [1], in test [2], in test [3], in test [4], in test [5] and in [6] was inactive. The result in test [7], in test [8] and in [10] was inactive. Further, the AC50 is 3.39 µM (active) in test [3]; 5.06 µM (active) and 7.16 µM (active) in test [9].
In the case of `Cc1ccccc1OP(=O)(Oc1ccccc1)Oc1ccccc1`, the result in test [1], in test [2], in test [3], in test [4], in test [5] and in [6] was inactive. Further, the result in test [7], in test [9] and in test [10] was inactive. The AC50 in test [8] was 8.32 µM (active).
Take `c1ccc2sc(SNC3CCCCC3)nc2c1`: the outcome in test [1], in test [2], in test [3], in [4], in test [5] and in test [6] was inactive. Further, the result in test [7], in [8], in test [9] and in test [10] was inactive.
As to `Cc1cc(Cl)ccc1OC(C)C(=O)O` (stereo unspecified), the outcome in test [1], in test [2], in test [3], in test [4], in test [5] and in [6] was inactive. Besides, the result in [7], in test [8], in test [9] and in test [10] was inactive.
In the case of `c1ccc(-c2cccc(-c3ccccc3)c2)cc1`, the result in test [1], in test [2], in [3], in test [4], in test [5] and in test [6] was inactive. Further, the result in test [7] and in [10] was inactive. For the same compound, the values for the AC50 in test [8] and in test [9] were 33.5 µM (active) and 20 µM (active), respectively.
Turning to `OCCN(CCO)CCO`, the outcome in test [1], in test [2], in test [3], in [4], in test [5] and in test [6] was inactive. The result in [7], in [8], in [9] and in test [10] was inactive.
For the compound `O=[N+]([O-])c1cccc2ccccc12`, the result in test [1], in test [2], in test [3], in test [4], in test [5] and in test [6] was inactive. Moreover, the result in test [7], in test [8], in [9] and in test [10] was inactive.
Take `O=C(O)C1(c2ccc3c(c2)OC[C@H](Cc2ccc(-c4ccccc4)cc2)[C@H]3O)CCCC1`: the AC50 in test [1] was 25 µM (active); in test [5], 33.3 µM (active). The outcome in [2], in test [3], in [4], in [6], in [7] and in test [8] was inactive. Moreover, the outcome in [9] and in [10] was inactive.

The values are drawn from PubChem BioAssay (EPA / NIEHS).
